From PubChem
This is a sample that favours compounds with a hit; in the whole collection about 1.9% have one here.
PTHR1 agonist: agonists of human PTHR1 parathyroid hormone receptor; Q03431; HEK293 GP2 PTHR1 cells, GloSensor cAMP luminescence, 1 h; Potency, µM (titrated, usually from 115 µM), inactives show at the highest dose activation, hits mostly activators; 0.075% of 410,000 active; further: potency means the concentration at half of the fitted maximal effect; nearly all actives have a fitted effect of over 55% in size
Target sequence (Q03431 whole entry, looked up): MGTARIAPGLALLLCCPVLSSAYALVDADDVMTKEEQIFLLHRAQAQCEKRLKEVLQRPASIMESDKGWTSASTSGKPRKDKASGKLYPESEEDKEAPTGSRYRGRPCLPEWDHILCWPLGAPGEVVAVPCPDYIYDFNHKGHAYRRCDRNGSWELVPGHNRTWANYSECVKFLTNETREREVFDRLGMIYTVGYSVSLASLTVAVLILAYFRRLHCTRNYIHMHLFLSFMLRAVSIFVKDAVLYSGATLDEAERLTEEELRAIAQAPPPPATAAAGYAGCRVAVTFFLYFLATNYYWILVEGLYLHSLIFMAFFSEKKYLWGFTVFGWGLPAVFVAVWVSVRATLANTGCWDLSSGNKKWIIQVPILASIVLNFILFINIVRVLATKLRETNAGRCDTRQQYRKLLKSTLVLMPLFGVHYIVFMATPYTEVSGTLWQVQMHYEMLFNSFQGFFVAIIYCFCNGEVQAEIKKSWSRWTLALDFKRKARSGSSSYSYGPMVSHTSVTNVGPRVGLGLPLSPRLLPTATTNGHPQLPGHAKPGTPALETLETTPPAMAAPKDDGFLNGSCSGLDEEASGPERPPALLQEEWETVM
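HEK-293-derived GP2 cells expressing PTHR1 and a GloSensor cAMP reporter, 3,000/well, plated overnight, given luciferin plus IBMX (each 0.5 mM as added) for 1 h at 37 °C, then compound for 1 h at 37 °C. Luminescence was read after 15 min at room temperature.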
TDP-43 yeast inh: inhibitors of TDP-43 toxicity in yeast. TDP-43 expressing yeast growth rescue, BacTiter-Glo, 24 h. Potency, µM (top dose mostly 46.1 µM), for the others: top-dose growth rescue (activation), actives largely listed as activators. 1.8% of 410,000 active; further: potency means the concentration at half of the fitted maximal effect; % of control where 0% means no effect; nearly all actives have a fitted effect of over 50% in size
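Galactose-induced TDP-43 yeast, OD600=0.02, compound pinned; 24 hr, 30 deg C; BacTiter-Glo luminescence for growth. Inhibitors of TDP-43 toxicity read as activators.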
aSyn yeast inh: rescues yeast growth from alpha-synuclein toxicity. Yeast expressing alpha-synuclein, growth rescue, BacTiter-Glo, 24 h. Potency, µM (highest dose often 46.1 µM), without a hit: at the top dose growth rescue (activation), usual class: activators. 0.14% of 370,000 active. AID 652106; further: potency means the concentration at half of the fitted maximal effect; % of control where 0% means no effect; nearly all actives have a fitted effect of over 65% in size
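Rescue of yeast growth: cells expressing toxic alpha-synuclein, induced in galactose at OD600 0.02, incubated with compound 24 h at 30 C. ATP luminescence quantified growth; inhibitors of toxicity appear as activators.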
LDHA block: inhibitors of human lactate dehydrogenase A. activity change, % (values are at about 110 or 230 µM). P00338. 0.15% of 480,000 active. purified LDHA, NADH/diaphorase-resazurin fluorescence; hits give low values; in the data active means activity change below about -30%; inconclusive means mostly about -25% to -30%;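 further: plate controls were DMSO wells for no effect and wells without enzyme for full effect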
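Remaining NADH was detected by diaphorase (0.133 mg/mL) converting 37 µM resazurin to fluorescent resorufin, read at 0 and 20 minutes. The preceding 5-minute room-temperature reaction used 2 nM LDHA, 0.2 mM sodium pyruvate and 0.06 mM NADH at pH 7.4.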
Abeta rescue: compounds reversing amyloid beta toxicity in yeast; yeast expressing A-beta42, growth rescue, OD600, 48 h; response scale: 0% DMSO, 100% iron-clioquinol control; 0.063% of 410,000 active; Potency, µM (highest dose often 46.1 µM), usual class: activators; further: potency means the concentration at half of the fitted maximal effect; nearly all actives have a fitted effect of over 55% in size
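Growth rescue measured by 600 nm absorbance after 48 h yeast culture at 30 C with compound. Values normalized between DMSO and an equimolar ferric chloride plus clioquinol control.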
FUS yeast rescue: suppressors of FUS proteinopathy in yeast | AID 1347120 | S. cerevisiae FUS-expressing, growth rescue, OD600, 24 h | 0.24% of 390,000 active | Potency, µM (titrated, usually from 76.6 µM), usual class: activators;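 further: potency means the concentration at half of the fitted maximal effect; plate controls were DMSO vehicle for no effect and reference control for full effect; nearly all actives have a fitted effect of over 55% in size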
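Galactose (2%) drives FUS expression in yeast precultured in raffinose; seeding density OD 0.005. Test compounds incubated 24hr at 30C and 99% humidity before absorbance at 600 nm was measured.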
* marks the source's active call; other numbers are inactive results; i = inactive; ? = inconclusive; . = no result given; [ ] = another dose, or the depositor's remark. Unless noted, the call rests on the fitted dose curve; in most records, active means well fitted curve in the direction sought with a large enough effect; inconclusive means small, poorly fitted or top-dose-only effect, or another doubt; inactive means no such curve, though single readings can be large; an effect the other way counts as inactive or inconclusive.

SMILES | PTHR1 agonist | TDP-43 yeast inh | aSyn yeast inh | LDHA block | Abeta rescue | FUS yeast rescue
Cc1ccc2[nH]cc(CCN)c2c1 | . | . | . | 8.7 | . | .
C[N+](C)(C)CC1CCCc2ccccc2C1=O (stereo not drawn) | -30.0% | 26.2% | -4.8% | ? | i | .
COC(=O)C1=C(c2ccc3ccccc3c2)C[C@@H]2CC[C@H]1N2C(=O)N1CCC(C)CC1 | -26.6% | 25.1µM* | -0.6% | 2.6 | i | i
Clc1cc(CNC2CN3CCC2CC3)cc(Cl)c1OCc1ccccc1 (stereo not drawn) | . | . | . | 1.8 | . | .
CCCc1c(C)nc(N2CCN(CC)CC2)[nH]c1=O | . | . | . | -1.1 | . | .
CC1CCC(C)(NS(=O)(=O)OCC(Cl)(Cl)Cl)CC1 (stereo not drawn) | -49.1% | 17.8µM* | 4.3% | 0.2 | i | i
C/C1=C\[C@@H](C)C/C=C/[C@H]2[C@@H]3O[C@]3(C)[C@@H](C)[C@H]3[C@H](Cc4c[nH]c5ccccc45)NC(=O)[C@]32C(=O)/C=C/C(=O)[C@@H]1O | -39.9% | 11.2µM* | 22.1% | 3.7 | i | ?
O=C(CN1C(=O)CN=C(c2ccccc2)c2ccccc21)Nc1cccc(C(F)(F)F)c1 | i | 35.5µM* | . | 2.3 | i | ?
O=C1NC(=O)C(=Cc2ccc(Cl)cc2)C(=O)N1 | -28.4% | 22.1% | . | . | . | i
O=S(=O)(c1ccccc1C(F)(F)F)N1CCN(c2ncnc3sccc23)CC1 | -29.2% | 12.6µM* | 19.8% | -5.9 | i | i
Cc1ccc(/C=C2\C(=O)NC(=S)N(c3ccccc3F)C2=O)s1 | -26.2% | -90.3% | -65.5% | -32.5* | i | .
Cc1ccc(Cn2nnnc2CN2CCC(n3nnc4cc(C(F)(F)F)ccc43)CC2)cc1 | -21.8% | ? | 13.5% | -8.0 | i | i
CC1=CC2/C=C(\C)CCC(O)C(O)/C=C/C(=O)C23C(=O)NC(CC(C)C)C3C1C (stereo not drawn) | -95.4% | -3.6% | 2.9% | -2.9 | i | i
CCC[N+]12CCC(CC1)C(=C(c1ccccc1)c1ccccc1)C2 | i | -27.8% | -7.4% | 3.0 | i | .
Cc1ccccc1-n1nc(C)c2c1NC(=O)CSC2c1ccccc1C(F)(F)F (stereo not drawn) | -19.7% | 35.5µM* | . | -4.1 | i | i
N#CC1=C(N)Oc2nc(SCc3ccccc3Cl)nc(N)c2C1c1ccc(F)cc1 (stereo not drawn) | . | . | . | 8.2 | . | .
CC12CCC(O)CC1CCC1[C@@H]2CCC2(C)C(C3=CC(=O)OC3)C(O)CC12O (stereo partly drawn) | . | . | . | 0.4 | . | .
Cc1cccc(-n2nnnc2C2(NC(C)C)CCCCC2)c1 | . | . | . | -0.3 | . | .
Cc1cccc(NC(=O)COC(=O)c2cc(C)n(C3CC3)c2C)c1 | i | 35.5µM* | 16.7% | -1.4 | i | i
CSC(C)C(=O)NC(C)Cc1ccc(Br)cc1 (stereo not drawn) | . | . | . | -1.1 | . | .
O=C(O)C1(Br)CC12c1ccccc1-c1ccccc12 (stereo not drawn) | -43.9% | 12.6µM* | -0.8% | -9.6 | i | .
COc1ccc(CC2NCC(O)C2OC(C)=O)cc1 (stereo not drawn) | -44.9% | 12.6µM* | ? | -5.1 | i | i
CC1=CC2OC3CC4OC(=O)C=CC=CC(=O)OCCC(C)C(O)C(=O)OCC2(CC1O)C4(C)C31CO1 (stereo not drawn) | -1.7% | 12.6µM* | ? | -7.2 | i | .
Nc1ccc(N=Nc2ccccc2)cc1 | -5.5% | -15.0%[0.397 µM] | -1.2% | -0.7 | i | i
O=C1NC(=O)C(=Cc2ccc(Oc3ccc([N+](=O)[O-])cc3)cc2)C(=O)N1 | -11.2% | 15.8µM* | -1.4% | -32.7* | i | i
Cc1cc2c(c(=O)o1)C1(C(=O)Nc3ccccc31)C(C(=O)OCc1ccccc1)=C(N)O2 (stereo not drawn) | . | . | . | 2.8 | . | .
O=[N+]([O-])c1ccc2c(c1)Cc1cc(O)ccc1-2 | -12.8% | 3.55µM* | 1.2% | -7.6 | i | .
